Measured values taken from PubChem BioAssay AID1159580 (chemical genetic matrix, 2015).
Several values for one entry are separate records, joined by “and”; a condition that tells them apart may be missing. Identical values can stand only once. The campaign covered roughly 5,500 compounds. About 2,000 (36%) were called active. Inconclusive results (about 18%) are left out. Rule as the data show it: active = normalized growth mostly below about 0.91 (no sharp cut-off); inconclusive = no clear call, values can overlap the other calls; inactive = mostly above about 0.92. The list shows a part of the results.

Experiment: chemical genetic growth profiling, strain panel (AID 1159580);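 also: tested at 20 µM; growth read once vehicle control cultures reached saturation at 30 °C; 1 = growth at the plate median or of vehicle wells; lower values mean less growth of the strain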
Conditions: S. cerevisiae deletion strains, growth OD

Measured: normalized growth

O=P1(N(CCCl)CCCl)NCCCO1 (stereo not given)
inactive: locus YAL013W, strain DEP1, hits give low values 0.998 and 0.974 | locus YAL021C, strain ccr4, hits give low values 0.995 | locus YAL026C, strain drs2, hits give low values 0.981 | locus YAL030W, strain snc1, hits give low values 1.01 | locus YAL040C, strain CLN3, hits give low values 0.973 | locus YBL061C, strain skt5, hits give low values 1.01 | locus YBR009C, strain hhf1, hits give low values 1.01 | locus YBR021W, strain FUR4, hits give low values 1.02 | locus YBR023C, strain chs3, hits give low values 1.02 | locus YBR171W, strain sec66, hits give low values 1 | locus YBR229C, strain ROT2, hits give low values 1 | locus YBR231C, strain swc5, hits give low values 0.995 | locus YBR279W, strain paf1, hits give low values 1 | locus YCL011C, strain gbp2, hits give low values 1.01 | locus YCL016C, strain dcc1, hits give low values 1.04 | locus YCL029C, strain bik1, hits give low values 1.03 | locus YCL061C, strain MRC1 (second series), hits give low values 1 | locus YCL061C, strain MRC1, hits give low values 1 | locus YCL069W, strain vba3, hits give low values 0.995 | locus YCR088W, strain abp1, hits give low values 1 | locus YDL005C, strain med2, hits give low values 0.99 | locus YDL035C, strain GPR1, hits give low values 1.02 | locus YDL040C, strain nat1, hits give low values 0.998 | locus YDL074C, strain BRE1, hits give low values 1.03 | locus YDL101C, strain DUN1, hits give low values 1.01 | locus YDL185W, strain tfp1, hits give low values 1.01 | locus YDL192W, strain arf1, hits give low values 1.03 | locus YDR001C, strain nth1, hits give low values 0.992 | locus YDR069C, strain doa4, hits give low values 1 | locus YDR101C, strain arx1, hits give low values 1.02 | locus YDR137W, strain rgp1, hits give low values 1.01 | locus YDR150W, strain NUM1, hits give low values 0.996 | locus YDR159W, strain sac3, hits give low values 0.99 | locus YDR162C, strain NBP2, hits give low values 1.01 | locus YDR195W, strain ref2 0.977 | locus YDR297W, strain sur2, hits give low values 1.03 | locus YDR318W, strain mcm21, hits give low values 1.03 | locus YDR334W, strain swr1, hits give low values 0.994 | locus YDR335W, strain msn5, hits give low values 1.01 | locus YDR363W, strain ESC2, hits give low values 0.962 | locus YDR388W, hits give low values 1.02 | locus YDR392W, strain spt3, hits give low values 0.941 | locus YDR502C, strain sam2, hits give low values 1.06 | locus YEL003W, strain gim4, hits give low values 0.991 | locus YEL037C, strain rad23, hits give low values 0.984 | locus YEL061C, strain CIN8 (second series), hits give low values 0.98 | locus YEL061C, strain CIN8, hits give low values 1 | locus YER002W, strain NOP16, hits give low values 1.01 | locus YER015W, strain faa2, hits give low values 1.02 | locus YER016W, strain bim1, hits give low values 0.997 | locus YER110C, hits give low values 1.05 | locus YER111C, strain swi4, hits give low values 0.995 | locus YER155C, strain BEM2 (second series), hits give low values 0.936 | locus YER155C, strain BEM2, hits give low values 0.996 | locus YER167W, strain BCK2, hits give low values 1 | locus YFR010W, strain ubp6, hits give low values 0.971 | locus YGL078C, strain dbp3, hits give low values 1.03 | locus YGL086W, strain mad1, hits give low values 1.03 | locus YGL167C, strain pmr1, hits give low values 1.01 | locus YGL173C, strain kem1, hits give low values 1.01 | locus YGL227W, strain vid30, hits give low values 0.992 | locus YGL240W, strain doc1, hits give low values 0.983 | locus YGL248W, strain PDE1, hits give low values 1.01 | locus YGL253W, strain hxk2, hits give low values 0.987 | locus YGR078C, strain PAC10, hits give low values 0.988 | locus YGR135W, strain pre9, hits give low values 1.04 | locus YGR229C, strain SMI1, hits give low values 1 | locus YGR252W, strain gcn5, hits give low values 1.07 | locus YHR013C, strain ard1, hits give low values 1.03 | locus YHR027C, strain rpn1, hits give low values 1.01 | locus YHR030C, strain SLT2, hits give low values 1.01 and 0.994 | locus YHR079C, strain IRE1 (second series), hits give low values 1.03 | locus YHR079C, strain IRE1, hits give low values 0.991 | locus YHR094C, strain hxt1, hits give low values 1.03 | locus YHR129C, strain ARP1, hits give low values 1 | locus YHR142W, strain chs7, hits give low values 1.02 | locus YHR200W, strain rpn10, hits give low values 1.02 | locus YIL066C, strain RNR3, hits give low values 1.02 | locus YIL073C, strain SPO22, hits give low values 1.01 | locus YIL125W, strain kgd1, hits give low values 1.02 | locus YIR030C, strain dcg1, hits give low values 1.03 | locus YJL092W, strain hpr5, hits give low values 1.01 | locus YJL095W, strain BCK1 (second series), hits give low values 1.01 | locus YJL095W, strain BCK1, hits give low values 1.03 and 0.99 | locus YJL115W, strain asf1, hits give low values 0.994 | locus YJL129C, strain trk1, hits give low values 1.02 | locus YJL134W, strain LCB3, hits give low values 1.01 | locus YJL154C, strain vps35, hits give low values 0.988 | locus YJL164C, strain tpk1, hits give low values 1.01 | locus YJL166W, strain qcr8, hits give low values 1.03 | locus YJL168C, strain set2, hits give low values 1.02 | locus YJL187C, strain SWE1 (second series), hits give low values 1.01 | locus YJL187C, strain SWE1, hits give low values 1.02 | locus YJR043C, strain POL32, hits give low values 1.01 | locus YJR066W, strain TOR1, hits give low values 1 | locus YJR075W, strain HOC1, hits give low values 1 | locus YKL009W, strain mrt4, hits give low values 0.957 | locus YKL068W, hits give low values 1 | locus YKL160W, strain elf1, hits give low values 1.03 | locus YKR001C, strain vps1, hits give low values 1.03 | locus YKR026C, strain gcn3, hits give low values 0.993 | locus YKR091W, strain srl3, hits give low values 1.01 | locus YLL001W, strain dnm1, hits give low values 1.04 | locus YLL026W, hits give low values 1.01 | locus YLL041C, strain sdh2, hits give low values 0.991 | locus YLR027C, strain aat2, hits give low values 0.992 | locus YLR039C, strain RIC1, hits give low values 1.02 | locus YLR058C, strain SHM2, hits give low values 1.01 | locus YLR102C, strain apc9, hits give low values 1.02 | locus YLR113W, strain HOG1, hits give low values 0.994 | locus YLR221C, strain rsa3, hits give low values 1.07 | locus YLR258W, strain gsy2, hits give low values 1.01 | locus YLR262C, strain YPT6 (second series), hits give low values 1.01 | locus YLR262C, strain YPT6, hits give low values 1.01 | locus YLR268W, strain sec22, hits give low values 1.03 | locus YLR320W, strain mms22, hits give low values 1.05 | locus YLR330W, strain CHS5, hits give low values 1.01 | locus YLR342W, strain FKS1 (second series), hits give low values 1.02 | locus YLR342W, strain FKS1, hits give low values 1 | locus YLR357W, strain rsc2, hits give low values 0.984 | locus YLR370C, strain arc18, hits give low values 1.02 | locus YLR371W, strain rom2, hits give low values 1.02 | locus YLR384C, strain iki3, hits give low values 1 | locus YLR418C, strain cdc73, hits give low values 1.1 | locus YML016C, strain PPZ1, hits give low values 1 | locus YML032C, strain rad52, hits give low values 1.03 | locus YML120C, strain ndi1, hits give low values 1.04 | locus YML124C, strain tub3, hits give low values 1.04 | locus YMR058W, strain fet3, hits give low values 0.99 | locus YMR078C, strain ctf18, hits give low values 1.03 | locus YMR125W, strain sto1, hits give low values 0.981 | locus YMR129W, hits give low values 0.991 | locus YMR205C, strain PFK2, hits give low values 1.03 | locus YMR223W, strain ubp8, hits give low values 1.05 | locus YMR231W, strain pep5, hits give low values 0.997 | locus YMR263W, strain SAP30, hits give low values 1.01 and 1 | locus YMR307W, strain GAS1, hits give low values 1.03 and 0.994 | locus YNL067W, strain RPL9B, hits give low values 1.01 | locus YNL071W, strain lat1, hits give low values 0.991 | locus YNL128W, strain TEP1, hits give low values 1.02 and 0.983 | locus YNL175C, strain NOP13, hits give low values 0.989 | locus YNL183C, strain NPR1, hits give low values 0.946 | locus YNL197C, strain WHI3, hits give low values 0.976 | locus YNL209W, strain ssb2, hits give low values 1.01 | locus YNL224C, strain SQS1, hits give low values 0.995 | locus YNL233W, strain BNI4, hits give low values 1.02 | locus YNL248C, strain rpa49, hits give low values 0.914 | locus YNL250W, strain rad50, hits give low values 1.03 | locus YNL271C, strain bni1, hits give low values 1.02 | locus YNL298W, strain CLA4, hits give low values 1.04 | locus YNL307C, strain MCK1, hits give low values 1.02 | locus YNL322C, strain KRE1 (second series), hits give low values 1.01 | locus YNL322C, strain KRE1, hits give low values 0.996 | locus YNR049C, strain mso1, hits give low values 0.993 | locus YNR052C, strain pop2, hits give low values 1.02 | locus YOL147C, strain pex11, hits give low values 1.02 | locus YOR001W, strain rrp6, hits give low values 0.934 | locus YOR061W, strain CKA2, hits give low values 1.02 | locus YOR069W, strain VPS5, hits give low values 1.01 | locus YOR070C, strain gyp1, hits give low values 1.01 | locus YOR080W, strain dia2, hits give low values 1.01 | locus YOR083W, strain WHI5 (second series), hits give low values 0.978 | locus YOR083W, strain WHI5, hits give low values 1.05 | locus YOR106W, strain vam3, hits give low values 1.06 | locus YOR136W, strain idh2, hits give low values 1.03 | locus YOR144C, strain elg1, hits give low values 1.05 | locus YOR184W, strain ser1, hits give low values 1.08 | locus YOR231W, strain MKK1, hits give low values 1 | locus YOR265W, strain rbl2, hits give low values 1.01 | locus YOR270C, strain vph1, hits give low values 1.04 | locus YOR290C, strain snf2, hits give low values 1.03 | locus YOR316C, strain cot1, hits give low values 1.04 | locus YPL051W, strain arl3, hits give low values 1.02 | locus YPL055C, strain LGE1, hits give low values 1 | locus YPL078C, strain atp4, hits give low values 0.991 | locus YPL106C, strain sse1, hits give low values 1.04 | locus YPL240C, strain hsp82, hits give low values 1 | locus YPL256C, strain CLN2, hits give low values 0.992 | locus YPR119W, strain clb2, hits give low values 1.03 | locus YPR141C, strain kar3, hits give low values 1.01 | locus YPR163C, strain tif3, hits give low values 1.02 | locus YPR167C, strain met16, hits give low values 1.02 | strain wtn01, hits give low values 1.06
active: locus YKL085W, strain MDH1 (second series), hits give low values 1.08 [resistant] | locus YKL085W, strain MDH1, hits give low values 1.08 [resistant]
